Source: PubChem BioAssay AID720504 (National Center for Advancing Translational Sciences (NCATS), 2013)
Among all 360,000 compounds or so, about 10,000 (2.8%) were called active. Inconclusive results (about 4%) are left out. Calls follow the shape of the dose curve; as a rule, active = well fitted inhibition curve with a large enough effect; inconclusive = small, poorly fitted or top-dose-only effect; inactive = flat fitted curve, though single readings scatter. For the sample, actives were picked, then their nearest neighbours and some compounds at random.

biological target: Serine/threonine-protein kinase PLK1 (Homo sapiens) (UniProt P53350); test: qHTS for Inhibitors of PLK1-PDB (polo-like kinase 1 - polo-box domain): Primary Screen; conditions: Plk1 PBD binding of FITC phosphopeptide, fluorescence polarization; also: nearly all actives have a fitted effect of over 65% in size; as to Max response, negative = inhibition: series mostly up to about 57 µM
% is scaled to controls: 0 for no effect and ±100 for the full control effect; potency is read from the fitted curve at half-maximal effect.

Serine/threonine-protein kinase PLK1 (Homo sapiens), sequence (P53350 whole entry, looked up, the tested form may be a part): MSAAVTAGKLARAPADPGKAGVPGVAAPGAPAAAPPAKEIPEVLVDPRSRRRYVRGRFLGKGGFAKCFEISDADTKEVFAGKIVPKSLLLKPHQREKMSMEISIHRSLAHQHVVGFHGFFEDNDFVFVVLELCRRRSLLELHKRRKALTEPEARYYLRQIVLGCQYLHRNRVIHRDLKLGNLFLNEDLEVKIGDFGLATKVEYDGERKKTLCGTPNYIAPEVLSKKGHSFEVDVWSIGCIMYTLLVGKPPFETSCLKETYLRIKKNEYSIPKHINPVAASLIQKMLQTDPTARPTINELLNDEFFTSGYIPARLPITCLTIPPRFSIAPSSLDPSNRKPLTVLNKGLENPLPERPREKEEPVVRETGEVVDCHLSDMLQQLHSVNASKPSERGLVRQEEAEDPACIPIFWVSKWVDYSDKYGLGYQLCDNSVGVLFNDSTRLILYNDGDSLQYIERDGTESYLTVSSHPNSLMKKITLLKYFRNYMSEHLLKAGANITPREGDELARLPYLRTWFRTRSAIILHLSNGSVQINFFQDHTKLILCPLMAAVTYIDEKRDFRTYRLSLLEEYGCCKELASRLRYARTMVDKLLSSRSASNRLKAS

Max response, negative = inhibition, inactive:
CCOP(=O)(OCC)C(Cc1ccccc1)N=C(c1ccccc1)c1ccccc1 (stereo not given) -2.76%
COc1ccc(Cn2c(=O)oc3ccccc32)cc1 -4.16%
O=C(CSc1ncn[nH]1)Nc1ccc(Br)cc1Br -1.62%
Cc1cccc(OCC(=O)Nc2ccc(NC(=O)c3ccco3)c(C)c2)c1 -7.98%
COC(=O)c1ccc(NC(=S)NN2CCOCC2)cc1 -1.75%
CCc1ccc(N(C(=O)c2csnn2)C(C(=O)NC2CCCCC2)c2ccncc2)cc1 (stereo not given) -3.61%
CCOc1cc(/C=C2\C(=N)N3N=C(C)SC3=NC2=O)ccc1OCCOc1ccccc1 -10.7%
C[C@@H]1CN([C@H](C)CO)C(=O)CCCn2cc(nn2)CO[C@H]1CN(C)S(=O)(=O)c1ccc(Oc2ccccc2)nc1 -19.7%
COc1ccc(OC)c(S(=O)(=O)n2c([N+](=O)[O-])cnc2C)c1 -9.42%
Cc1ccc(Cc2c(-c3ccc(C)cc3)nc3c4ccccc4ccn23)cc1 5.48%
Cc1ccc(S(=O)(=O)N2C[C@H]3C(=O)C[C@@H](c4cccc5ccccc45)N(S(=O)(=O)c4ccc(C)cc4)[C@H]3C[C@H]2c2ccc(Cl)cc2)cc1 -18.3%
COc1ccc(NC(=O)Cn2ncn3c(cc4ccccc43)c2=O)c(OC)c1OC -11.6%
COC(=O)c1ccc(CN2C(=O)C(Cc3ccccc3)ON=C2c2ncccc2C)o1 (stereo not given) 5.05%
O=C(CSc1ccccc1)Nc1cccc(S(=O)(=O)N2CCCCC2)c1 3.72%
CC1(C(=O)NCC2CCOCC2)Cc2c(-c3cccc(C(N)=O)c3)ccnc2O1 (stereo not given) -6.03%
COc1ccc(C(=O)CSc2nccc(=O)[nH]2)cc1 -2.62%
CC(=O)NC(c1ccccc1)c1nc(-c2ccccc2C)cs1 (stereo not given) -5.3%
CCN1CCCC1CNC(=O)c1ccc2c(c1)NC(=O)/C(=C\c1ccccc1F)S2 (stereo not given) 0.0941%
Cc1cc(C(=O)CC#N)c(C)n1CC(F)(F)F -1.11%
C[C@@H]1CN([C@@H](C)CO)C(=O)CCCn2nncc2CO[C@H]1CN(C)Cc1ccc(C(F)(F)F)cc1 -1.98%
CCCCCCN1C[C@H](O)[C@@H](n2cc(C3CC3)nn2)C[C@@H]1c1ccc(Cl)cc1 -0.475%
CCn1c(SCC(=O)NC2=NCCS2)nnc1C(C)NC(=O)c1ccccc1F (stereo not given) -16.2%
Cc1cccc(OCC(O)Cn2c(N3CCCCC3)nc3c2c(=O)[nH]c(=O)n3C)c1 (stereo not given) -3.66%
CCCOc1ccc(F)cc1-c1cc(C(=O)Nc2ccc(F)cc2)[nH]n1 6.37%
CC(C)(O)C1=C[N+](=O)CC=C1 -9.3%
CC1(Cc2cccc(C#N)c2)C(=O)Nc2ccc(-c3cccc(C(F)(F)F)c3)cc21 (stereo not given) -6.86%
CCOC(=O)c1c(NC(=O)CSc2cn(CC)c3ccccc23)sc2c1CCC2 -5.08%
CCOC(=O)c1ccccc1NC(=O)c1c(N)n(C)c(=O)[nH]c1=O -13.3%
COCCNC(=O)c1cc2c(Br)ccc(Br)c2nc1N -4.02%
COc1ccc(NS(=O)(=O)c2ccc(Oc3c(C#N)cccc3C#N)cc2)cc1 -0.548%
Cc1cn(C2OC[C@@H](O)[C@@H]2CO)c(=O)[nH]c1=O (stereo not given in full) -5.18%
COCCCN1C(=O)C(CC(=O)NCc2cccs2)CC(C(=O)N2CCOCC2)=C1C (stereo not given) -4.29%
CCn1c(/C=N/NC(=O)c2ccc(OC)cc2)nc2ccccc21 1.71%
O=C(CSc1ncn[nH]1)Nc1nc2c(F)c(F)c(F)cc2s1 -14.3%
Clc1cccc(Cc2c(-c3cccc(Cl)c3)nc3ccc(Cl)cn23)c1 -13.7%
C[C@@H]1CN([C@H](C)CO)S(=O)(=O)c2ccc(C#C[C@@H](C)O)cc2O[C@@H]1CN(C)Cc1ccc(-c2ccccc2)cc1 -3.99%
Cc1csc(SCC(=O)Nc2ccc(C)c(S(=O)(=O)N(C)C)c2)n1 -2.14%
O=S1(=O)CC(N2CCN(c3ccccn3)CC2)CN1Cc1ccc(F)cc1 (stereo not given) -5.38%
Cc1nc2c(OCc3ccc(Cl)cc3)cccn2c1N(C)Cc1cccs1 -7.96%
CC(C)Oc1cc(F)ccc1-c1cc(C(=O)Nc2cccc(Cl)c2)[nH]n1 -2.39%
CCSc1nc(O)c(C(c2cccc(OC)c2)c2c(O)nc(SCC)[nH]c2=O)c(=O)[nH]1 -21.7%
C#Cc1ccc(NC(=O)C2(C)CCN2C(=O)Cc2ccc(-c3ccccc3)cc2)cc1 (stereo not given) 7.1%
CCOC(=O)C(=O)Nc1nc(-c2ccccc2)c(CC)s1 -16.3%
CC(C)c1ccc(NC(=O)Cn2ncc3ccccc32)cc1 5.15%
CCCNC(=O)c1cc(C2CCCCN2S(=O)(=O)c2cn(C)cn2)on1 (stereo not given) -4.21%
CCN(CC)C(=O)C1=C(C)N(Cc2ccc(F)cc2)C(=O)C(CC(=O)NCc2cccc3ccccc23)C1 (stereo not given) -13.9%
NC(CSC(c1ccccc1)(c1ccccc1)c1ccc(-c2ccccc2)cc1)C(=O)O (stereo not given) -12.6%
O=C1CCC(=O)N1CCC(=O)N(C(=O)NC1CCCCC1)C1CCCCC1 -3.92%
C[C@@H]1CN([C@H](C)CO)S(=O)(=O)c2ccc(C#CC3CCCCC3)cc2O[C@H]1CN(C)C(=O)Cc1ccncc1 8.88%
O=C(COC(=O)/C=C/c1ccc(Cl)cc1)NC1CCS(=O)(=O)C1 (stereo not given) 3.25%
CCOCCC(=O)Nc1ccc2c(c1)c(=O)n(C)n2-c1ccc2ccccc2c1 -3.07%
O=C(NCCN1CCOCC1)C1CCN(S(=O)(=O)c2ccccc2)CC1 1.1%
COc1ccccc1-c1cc(NC(C)=O)c2ncc(-c3ccc(F)cc3)n2c1 -2.69%
COC(=O)C[C@@H]1C=C[C@@H](NC(=O)c2ccc3c(c2)OCO3)[C@@H](CO)O1 -2.88%
c1ccc(Cc2c(-c3ccco3)nc3c4ccccc4ccn23)cc1 -8.74%
CC(C)c1cc(Cn2c3ccccc3c(=O)n2C(C)Cn2cc(C3CC3)nn2)on1 (stereo not given) -4.91%
COc1ccc([C@H]2CC(=O)C[C@@H](CCn3cc(CC4CCCC4)nn3)O2)cc1 2.62%
CCN(Cc1ccncc1)C(=S)Nc1ccccc1C -0.726%
O=C(OCc1ccccc1)N1CCC2CC1c1ccc(-c3ccc4c(c3)OCO4)cc12 (stereo not given) 2.15%
Fc1ccc(COc2ccc(-c3nnco3)cc2)cc1 2.81%
CCCNC(=O)c1cc(C2CCCCN2S(=O)(=O)c2ccc(C#N)cc2)on1 (stereo not given) 6.75%
Cc1ccccc1-c1n[nH]c(=S)n1/N=C/c1ccc(-c2ccccc2Br)o1 -17.2%
CS(=O)(=O)c1ccc(C(=O)NNC(=O)c2cccs2)cc1 -0.622%
CCN(C(=O)COC(=O)c1sccc1C)c1c(N)n(Cc2ccccc2)c(=O)[nH]c1=O -3.78%
COc1ccc(CNC(=O)/C(C#N)=C/c2cccc(OC)c2OC)cc1 -17%
CCn1c(CC(=O)Nc2ccccc2)nnc1SCC(=O)N1CCOCC1 -0.409%
O=C(c1cccs1)N1CCN(Cc2ccc3c(c2)OCO3)CC1 -0.579%

Potency, active:
Cc1cc(Br)ccc1SCC(=O)OCC(=O)NCc1ccc2c(c1)OCO2 29.9 µM
Cc1nn(C)c(C)c1C(C)NC(=O)c1ccc(OC2CCN(Cc3ccccn3)CC2)cc1 (stereo not given) 2.12 µM
O=C(Cc1ccc(Br)cc1)N1CCN(c2ccccn2)CC1 29.9 µM
CCn1c(Cc2cccs2)nnc1SCC(=O)c1ccc(C)cc1 16.8 µM
Cc1ccc(S(=O)(=O)/N=S(\C)C(C)C)cc1 (stereo not given) 26.7 µM
COc1ccc(CCCc2nnc(SCc3nc4ccccc4c(=O)[nH]3)n2C)cc1 3.77 µM
NS(=O)(=O)c1ccc(CNC(=O)c2cnccn2)cc1 16.8 µM
COc1ccc(NC(=O)C(NC(C)=O)C(=O)NCc2ccccc2Cl)cc1 (stereo not given) 15 µM
N#Cc1c(N)sc2c1CCN(C(=O)OCc1ccccc1)C2 23.8 µM
S=c1[nH]nc(-c2cccs2)n1/N=C/c1cccs1 37.7 µM
O=C(COc1ccc(Cl)cc1)N1CCN(c2cccc(C(F)(F)F)c2)CC1 18.9 µM
Oc1c(Cl)cc(Cl)c(Cl)c1Cc1c(O)c(Cl)cc(Cl)c1Cl 21.2 µM
CCC(Oc1ccccc1)C(=O)NCc1cccnc1 (stereo not given) 18.9 µM
Cc1ccc(-n2c(SCC(=O)Nc3ccc4c(c3)OCO4)nnc2-c2ccoc2C)cc1 23.8 µM
COc1cc(/C=N\Nc2nc(-c3cccs3)c(NC(C)=O)s2)ccc1O 26.7 µM
CC(=O)N1c2ccc(S(=O)(=O)NCCC(=O)N(C)C3CCCCC3)cc2CC1C (stereo not given) 2.99 µM
O=C(Nc1ccc(N2CCOCC2)cc1)c1ccc2c(c1)OCO2 26.7 µM
C/C(=N/Nc1nc(-c2ccccc2)c(CC(=O)O)s1)c1ccccc1 13.4 µM
